This note sets out measurements from PubChem BioAssay (NCATS).

Records with an inconclusive call do not appear. A number with no mark means an inactive call. Activity calls are given as the source filed them. Calls follow the shape of the dose curve; as a rule, active = well fitted inhibition curve with a large enough effect; inconclusive = small, poorly fitted or top-dose-only effect; inactive = flat fitted curve, though single readings scatter.
% is scaled to controls: 0 for no effect and ±100 for the full control effect; potency is read from the fitted curve at half-maximal effect.

The test system of the test is CRL-7250. The test is described as follows: Cytotoxic Profiling of Annotated Libraries Using Quantitative High-Throughput Screening (AID 1296008). Also: nearly all actives have a fitted effect of over 60% in size. The settings on record: Five cell lines viability, CellTiter-Glo ATP luminescence, 48-72 h; max response: stronger effect = lower value. The procedure, abridged:
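Compounds were pin-transferred onto cells and incubated 48 or 72 hr at 37 degree Celsius, 95% humidity. CellTiter-Glo was added, plates sat 10 min at room temperature, then ATP-coupled luminescence was imaged as the viability read-out.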
(Cellular ATP, detected with luciferase, serves as a proxy for viable cell number.)
For the compound `CO[C@H]1O[C@@H]2O[C@@]3(C)CCC4[C@H](C)CCC([C@H]1C)[C@]42OO3` (stereo not given in full), the compound was classed as inactive.
Consider `C/C(=C/C=C\C=C\Cc1cnco1)[C@@H](O)C(C)(C)C(N)=O`, for which the max response was 0.0485%.
For `COC(=O)C[C@H]1[C@]2(C)C3=C(C)[C@H](c4ccoc4)C[C@H]3O[C@@H]2[C@H](O)C2[C@](C)(C(=O)OC)C=CC(=O)[C@@]21C` (stereo not given in full), the max response was -6.81%.
Consider `Cc1noc(C)c1-c1cc(O)cc(C(O)c2ccccc2)c1` (stereo not given), for which the Potency is 7.31 µM (active).
`O=C(NCCCN1CCOCC1)c1cnn2c(-c3ccccc3)cc(-c3ccccc3)nc12`: the max response was -7.62%.
For the compound `O=C(Nc1ccccc1)c1ccc(Nc2nnc(-c3ccc(O)cc3)c3ccccc23)cc1`, the max response was -21.4%.
For the compound `CO[C@H]1[C@@H](O)[C@H](O[C@H]2CC[C@@]3(C)C(CCC4C3CC[C@]35COC6(COC(=O)C6)C3CCC45O)C2)O[C@@H](C)[C@@H]1OC1OC(CO)C(OC2OC(CO)C(O)C(O)C2O)C(O)C1O` (stereo not given in full), the Potency was 3.48 µM (active).
Take `CC(=O)NC(C)c1cnc(-c2cnc(Oc3ccc(OC(C)C)cc3)s2)s1` (stereo not given): the max response is -17.1%.
Turning to `CCOc1cc(C(C)(C)C)ccc1C1=NC(C)(c2ccc(Cl)cc2)C(C)(c2ccc(Cl)cc2)N1C(=O)N1CCN(CCCS(C)(=O)=O)CC1` (stereo not given), the Potency was 5.17 µM (active).
With `NC(=O)CCCSc1nc(N)nc(-c2c(Cl)cc3c4c(cccc24)COC3)n1`, the Potency was 1.46 µM (active).
Regarding `Nc1c(S(=O)(=O)c2ccccc2)c2nc3ccccc3nc2n1-c1ccc(F)cc1`, the max response was 2.31%.
As for `C/C=C/[C@@H]1C=C[C@@H]2C[C@H](C)CC[C@H]2[C@]1(C)/C(O)=C1/C(=O)[C@@H](CO)N(C)C1=O`, the outcome was inactive.
Turning to `CCc1cc2c(cc1CC)CC(NCC(O)c1ccc(O)c3[nH]c(=O)ccc13)C2` (stereo not given), the result was inactive.
Take `O=C(NNc1nc2cc(F)ccc2n2cccc12)c1cnccn1`: the Potency is 1.3 µM (active).
As for `CNS(=O)(=O)c1ccccc1Nc1nc(Nc2ccc(N3CCN(C)CC3)cc2OC)ncc1Br`, the Potency is 1.64 µM (active).
`CCC(C)CNCC(=O)N1CCc2sccc2C1COc1cccc(C)c1` (stereo not given): the max response is -0.461%.
With `CCC(C)CNCC(=O)N1CCC2SC=CC2C1COc1cccc(C)c1` (stereo not given), the max response is -4.73%.
On to `CC(=O)Nc1nc(C)c(-c2nc(N3CCCC(O)C3)no2)s1` (stereo not given), for which the Potency was 8.2 µM (active).
With `COc1c2c(nc3occc13)C(CC=C(C)C)(OC)C(O)CC2` (stereo not given), the max response is -11.5%.
On to `C=C1C(=O)O[C@@H]2/C=C(\C)CC/C=C(/C=O)[C@H](OC)[C@@H](OC(=O)C(C)C)[C@@H]12`, for which the max response is 2.09%.
As for `C=C(C)C1=C[C@@]2(C)C(=CC1=O)CC[C@@H](O)[C@@H]2C`, the max response was 3.24%.
Turning to `CCc1cccc(CC)c1-n1c(C=C(C)C)c(C(=O)N2CCNCC2)cc(-c2nc(-c3ccc(C(F)(F)F)cc3)cs2)c1=O`, the call was inactive.
With `CC(F)(F)CN1CCOc2c(nn(-c3ccccc3Cl)c2-c2ccc(Cl)cc2)C1=O`, the compound was called inactive.
Consider `COC(=O)c1cc(Br)cnc1N1CCC(NC2CCCCC2)C(O)C1` (stereo not given), for which the compound was called inactive.
Consider `COc1cc(CN(CCN)C(=O)c2cccs2)ccc1OCc1ccccc1`, for which the max response was 4.59%.
With `CCOc1cccc(NC(=O)c2ccc(N3CCCC3)c(C(F)(F)F)c2)c1`, the max response was -10.4%.
For `COc1cc(O)c2c(c1)/C=C/C[C@H](O)[C@H](O)C(=O)/C=C\C[C@H](C)OC2=O`, the Potency was 16.4 µM (active).
For `Cc1ccccc1CN1CCn2c1nc1c(c2=O)CN(Cc2ccccc2)CC1`, the max response is 1.02%.
Consider `C=C1C(=O)OC2/C=C(\CO)CC/C=C(\C=O)C(O)C(OC(=O)C(C)CC)C12` (stereo not given), for which the max response was 0.0349%.
Turning to `O=S(=O)(NCc1ccccn1)c1ccc(Br)c2ccccc12`, the max response is -0.212%.
On to `CC1(C)OC[C@H](NC(=O)Nc2ccc(Br)cc2Br)[C@H](c2ccccc2)O1`, for which the compound was classed as inactive.
As for `COc1cccc(-c2cc(F)ccc2C2Cc3nc(N)nc(C)c3C(=O)N2)n1` (stereo not given), the Potency was 0.146 µM (active).
Consider `COc1cc2ncnc(Nc3ccc(F)c(Cl)c3)c2cc1O`, for which the outcome was inactive.
With `O=C(NCCCNC(=O)c1ccc[nH]c1=O)c1cc(-c2ccccc2)on1`, the max response is -21.2%.
In the case of `CC(=O)Nc1cccc(Nc2ncnc(N3CCC(OCc4ccc(OC(F)(F)F)cc4)CC3)n2)c1C`, the Potency is 13 µM (active).
With `Cc1c(OCc2cccc(-c3ccc(C(=O)O)cc3)c2)cc2c(c1C)C(=O)C(C1CCCC1)C2` (stereo not given), the max response is 3.68%.
The same measure, in the same setting: the same measure for `CC1(C)CC[C@]2(C(=O)O)CC[C@]3(C)C(=CCC4[C@@]5(C)C[C@@H](O)[C@H](O)[C@@](C)(CO)C5CC[C@]43C)[C@@H]2[C@@H]1O` (stereo not given in full): 2.24%.
Regarding `CC(=O)OC1C(OC(=O)c2ccccc2)C2C(=C(C)CCC2(C)C)C23CCC(C)(C2)C(=O)CC13` (stereo not given), the max response was -34.2%.
Turning to `COc1ccccc1OCCN1CC(COc2cccc3[nH]c4ccccc4c23)OCC1=O` (stereo not given), the call was inactive.
With `O=C(NS(=O)(=O)c1ccc(Br)s1)c1ccc(Cl)cc1Cl`, the max response was -22.3%.
